Bioassay records deposited in PubChem by several laboratories.
tim23-1 inh: inhibits growth of tim23-1 mutant yeast; S. cerevisiae tim23-1 growth, BacTiter-Glo luminescence, 24 h; inhibition, % at 20 µM; actives 1.3% (n = 330,000); AID 463212;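 active = growth inhibition of the mutant yeast at or above 50%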;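 note: temperature-sensitive mutant grown at 25 °C; plate controls were DMSO-treated mutant yeast for no effect and medium wells lacking yeast for full effect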
NLRP3 yeast inh: inhibitors of NALP3 inflammasome in yeast | Yeast reconstituted NLRP3/ASC/caspase-1, beta-gal luminescence, 24 h | inhibition, % at 10 µM | actives 0.39% (n = 330,000);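 active = inhibition of 50% or more; inactive = inhibition below 50%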;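 note: plate controls were induced DMSO wells for no effect and uninduced yeast grown without galactose for full effect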
TIM10 inh: growth inhibitors of TIM10 yeast strain. S. cerevisiae TIM10 strain growth, BacTiter-Glo luminescence, 24 h. inhibition, % at 10 µM. actives 1.4% (n = 330,000);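 active = inhibition of 40% or more at the single tested concentration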;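 note: wild-type TIM10 isogenic control strain grown at permissive 25 °C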
tim10-1 inh: inhibits growth of tim10-1 mutant yeast. actives 2.2% (n = 330,000). inhibition, % at 20 µM. S. cerevisiae tim10-1 ts strain growth, BacTiter-Glo, 24 h;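 active = inhibition of at least 40%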;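 note: mutant grown at 25 °C; 0% = DMSO wells with yeast and 100% = wells holding no yeast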
NALP1 yeast inh: NALP1 inhibition. actives 0.61% (n = 280,000). inhibition, % at 10 µM. AID 2071. S. cerevisiae NALP1/ASC/caspase-1 growth, X-gal OD620, 72 h; in the data active = inhibition mostly above about 24%, no sharp cut-off; inactive = mostly below about 32%
PfHsp90 yeast 2: reduces growth (ATP signal) of yeast expressing P. falciparum Hsp90; S. cerevisiae expressing PfHsp90, BacTiter-Glo ATP, 48 h; yeast lacking PDR1 and PDR3 efflux regulators; inhibition, % at 9.4 µM; actives 0.32% (n = 310,000);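 active = every replicate shows inhibition above about 80%, whatever the replicate mean, limit read from the data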;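 note: 0% = DMSO neutral controls and 100% = 20 µM radicicol positive controls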
tim10-1 conf: confirmation of tim10-1 mutant yeast growth inhibitors; shares compounds with tim10-1 inh; S. cerevisiae tim10-1 ts strain growth, BacTiter-Glo, 24 h; inhibition, % at 20 µM; actives 56% (n = 7,400); AID 463213;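 active = inhibition of yeast growth at or above a set limit in either of two repeat tests at 20 µM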;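 note: tim10-1 mutant grown at permissive 25 °C to find synthetic lethal compounds; 0% = DMSO yeast wells and 100% = medium wells without yeast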
* hit, by the source's call; / = not tested or not shown. The list is not random: actives were taken first. Their share in the collection is about 4.2%.

SMILES | tim23-1 inh | NLRP3 yeast inh | TIM10 inh | tim10-1 inh | NALP1 yeast inh | PfHsp90 yeast 2 | tim10-1 conf
CC(=O)CCc1oc2ccc(C)cc2c1-c1ccc(C)o1 | 36 | 4 | 33 | 46* | 11 | / | 58*
COc1cc(C(=O)NC(=S)Nc2ccccc2N2CCCC2)cc(OC)c1OC | 28 | 5 | 34 | 51* | -7 | 14 | 13
COC(=O)c1cc(=O)n(CCc2ccc(OC)c(OC)c2)c(=Nc2ccc(F)c(Cl)c2)s1 | 30 | 9 | 14 | 22 | 0 | 18 | /
Cc1nn(-c2ccccc2)c(Cl)c1C1C(C#N)=C(N)Oc2c1c(C)nn2-c1ccccc1 (centres undefined) | 34 | 7 | -2 | 47* | 9 | 12 | 19
Cc1c(C(=O)C(=O)N2CCN(C)CC2)c2ccccc2n1C | 2 | -2 | -12 | 7 | 10 | 3 | /
CC(C)c1cc(C(C)C)c(S(=O)(=O)NNC(=O)c2ccncc2)c(C(C)C)c1 | 37 | -5 | 33 | 50* | 13 | 18 | 21
O=C(O)CCC(=O)Nc1cccc2cccnc12 | -2 | 9 | 13 | 72* | -5 | -22 | 1
O=C(CS(=O)(=O)c1ccccc1)Nc1nc(-c2ccccc2)cs1 | 45 | -2 | 27 | 47* | 28 | -19 | 40*
Nc1nc(Nc2ccccc2)nc2ccccc12 | 13 | 25 | 28 | 42* | 20 | / | 38*
CCN1C(=O)/C(=C\N(C)C)c2ccccc21 | -1 | -10 | 2 | 14 | 3 | / | /
Cc1ccccc1-n1c(SCC(=O)Nc2ccccc2Cl)nc2n[nH]c(C)c2c1=N | 28 | -3 | 26 | 42* | 8 | -16 | 11
COc1cc2c(cc1OC)CN(c1ccc([N+](=O)[O-])cc1C#N)CC2 | 23 | 5 | 7 | 3 | 14 | -4 | /
CC(=O)c1cccc(NC(=O)C2CCCCC2)c1 | 18 | 20 | 7 | 22 | 13 | 8 | /
CC(=O)NNC(=S)NCCc1ccccc1 | 4 | 2 | -22 | 13 | -7 | 5 | /
CC(C)C(C(=O)N1CCN(Cc2ccccc2)CC1)c1ccccc1 (centres undefined) | 35 | -31 | 32 | 50* | -1 | -5 | 35*
O=C(O)c1ccc(-c2cccc([N+](=O)[O-])c2)o1 | 2 | 8 | -7 | -16 | 30 | -5 | /
Cn1c(CCC(=O)O)nc2cc(S(=O)(=O)N3CCCCC3)ccc21 | -3 | 3 | 5 | -5 | / | -12 | /
C/C(=N\NC(=O)COc1ccc(C(C)(C)C)cc1)c1ccc2c(c1)OCCO2 | 25 | 3 | 16 | 41* | 13 | -9 | 20
CS/C(=N\S(=O)(=O)c1cccs1)Nc1ccc(F)c(Cl)c1 | 33 | -13 | 1 | 21 | 33 | 3 | /
Cc1ccc(NC(=O)CSCC(=O)OCc2cc(=O)oc3cc(O)ccc23)c(C)c1 | 19 | 18 | -5 | 3 | / | 16 | /
O=c1c2cnn(-c3ccccc3)c2ncn1Cc1ccco1 | 20 | 37 | 6 | 25 | 4 | / | /
O=C(N/N=C/C=C/c1ccco1)c1cnccn1 | -6 | 28 | 6 | -18 | 24 | 29 | /
S=c1[nH]cc(-c2ccccc2)n1-c1ccccc1 | 3 | 9 | -5 | 44* | -8 | 3 | 1
COc1ccc(NC(=O)C2CCN(S(=O)(=O)c3ccc(Br)s3)CC2)cc1OC | 3 | 31 | 17 | 12 | 28 | / | /
COc1ccc(C)cc1NC(=O)c1ccc(CN2CCN(c3ccccc3)CC2)cc1 | 36 | 34 | 21 | 46* | 52 | -4 | 30
SMILES | tim23-1 inh | NLRP3 yeast inh | TIM10 inh | tim10-1 inh | NALP1 yeast inh | PfHsp90 yeast 2 | tim10-1 conf
COc1ccc(C(=O)O/N=C(\N)c2ccc(Br)cc2)cc1 | 31 | 35 | 39 | 43* | 22 | 1 | 53*
Cc1sc(NC(=O)c2cc(-c3ccccc3)nc3ccccc23)c(C(N)=O)c1C | 34 | 24 | 22 | 41* | 15 | -78 | 17
N/C(=N\OC(=O)COc1ccc(Cl)cc1)c1ccc(Cl)cc1 | 9 | 4 | 25 | 27 | 39 | 7 | /
OCCc1ccc(-c2ccc(Cl)cc2)o1 | 23 | 12 | 16 | 43* | 1 | -10 | 25
COc1cccc(N2CCN(CC(=O)Nc3nc(C)c(C(=O)N(C)C)s3)CC2)c1 | 10 | 4 | -7 | 9 | -2 | 15 | /
COc1ccc(NC(=S)N(Cc2ccc(N(C)C)cc2)Cc2ccco2)cc1 | 37 | -1 | 37 | 36 | 6 | -20 | /
CC1(C)CC(=O)c2c(nn(-c3ccccc3)c2-c2ccncc2)C1 | 29 | 6 | 2 | 46* | -54 | / | 36*
CC(C)CC1(C)NC(=O)N(CC(=O)Nc2ccccc2Br)C1=O (centres undefined) | 11 | 11 | 1 | 5 | / | 15 | /
c1ccc2c(c1)-c1cccc3c1c-2cc1ccccc13 | 21 | -4 | 16 | 15 | / | / | /
CN1CCN(CCCNC(=O)c2ccc(/C=C3\Oc4ccccc4N(Cc4ccccc4F)C3=O)cc2)CC1 | 32 | 12 | 12 | 42* | 18 | 36 | 10
COc1cc(NC(=O)c2ccccc2F)c(OC)cc1NC(=O)CN1CCOCC1 | 30 | -4 | 14 | 43* | 9 | -9 | 25
O=C(Cc1ccc(F)cc1)NC1CCS(=O)(=O)C1 (centres undefined) | 3 | 19 | -4 | 5 | / | / | /
O=C(NCc1ccccc1)c1nc(S(=O)(=O)Cc2ccccc2)ncc1Cl | 42 | 7 | 31 | 52* | 4 | -21 | 9
Cc1ccc(CCNC(=O)CN(C)S(=O)(=O)c2ccc3c(c2)n(C)c(=O)c(=O)n3C)cc1 | 10 | 9 | -16 | -6 | 31 | -23 | /
CC1(C)CC[C@]2(C(=O)O[C@@H]3OC(CO)[C@@H](O)[C@H](O)[C@H]3O)CC[C@]3(C)C(=CCC4[C@@]5(C)CC[C@H](O[C@@H]6OC(C(=O)O)[C@@H](O)[C@H](O)[C@H]6O)C(C)(C)C5CC[C@]43C)[C@@H]2C1 (some centres undefined) | 28 | -19 | 1 | 40* | / | 12 | 22
CCCCNC(=S)NCc1ccc2[nH]c3c(c2c1)CCCC3 | 49 | 14 | 33 | 40* | -9 | 17 | 10
CCOc1ccc(CCNC(=O)C(C)N2C(=O)CC(C)(C)Sc3ccccc32)cc1 (centres undefined) | 39 | -5 | 12 | 42* | -6 | 10 | 25
O=C(Nc1ccccc1C(=O)N/N=C/c1ccco1)c1ccccc1 | 24 | 10 | 12 | 41* | 18 | 18 | 26
COc1ccc(OC)c(-c2cc(C3CCN(C(=O)OC(C)(C)C)CC3)[nH]n2)c1 | 19 | 5 | 9 | 40 | 1 | 15 | 6
